{"source": "PubChem BioAssay (NCATS)", "note": "Inconclusive results are not listed. A call without a number means that no potency is given here. Calls of active or inactive are those of the source. Calls follow the shape of the dose curve; as a rule, active = well fitted curve in the direction sought with a large enough effect; inconclusive = small, poorly fitted or top-dose-only effect, or another doubt; inactive = no such curve, though single readings can be large or run the other way. Potency is read from the fitted curve at half-maximal effect."}
{"assay": "Cytometric Cell-Based qHTS for Inhibitors of the mTORC1 Signaling Pathway in MEF (Tsc2-/-, p53-/-) Cells (AID 2660)", "conditions": "mTORC1 pathway cytometry; series mostly up to 38.3 µM", "text": "NIH Molecular Libraries Probe Production Centers Network [MLPCN]\nNIH Chemical Genomics Center [NCGC]\nAssay Submitter (PI): Blenis, John; Hoffman, Greg; Harvard University\nNCGC Assay Overview: The mammalian target of rapamycin (mTOR) is an intracellular serine/threonine kinase Aberrant regulation of mTOR signaling plays a causative role in a number of human diseases, including cancer, benign tumors such as lymphangioleiomyomatosis (LAM) and Tuberous Sclerosis Complex (TSC), and metabolic diseases such as diabetes and obesity. This project aims to identify inhibitors of ribosomal protein S6 (rpS6) phosphorylation. The phosphorylation of rpS6 is a key event downstream of mTOR activation. The assay uses a phospho-specific antibody of phospho-rpS6 to detect inhibitors of mTOR activation. Mutations in the Tsc1 and Tsc2 genes are the underlying genetic lesions responsible for TSC, causing constitutive activation of the mTORC1 pathway and leading to profound effects on cell metabolism. Aberrant metabolism in cancer has recently received significant attention as a target to develop therapeutic agents in the treatment of cancer.1 As Tsc2-/- cells have lost the ability to respond to energy and growth factor deprivation, these cells are unable to properly down regulate cellular biosynthetic processes in response to metabolic stress, and are thus extremely sensitive to glucose deprivation-induced death.2 A central goal of this project is to explore the unique cell survival and metabolic properties of cells with Tsc1 or Tsc2 by screening for compounds that selectively target the Tsc2-/- MEFs by screening both Tsc2-/- and WT MEF cell lines. We hope to better understand these aspects of TSC physiology in order to exploit them for therapeutic benefit.\nNCGC Acumen Assay Protocol Summary:\nFor quantitative high throughput analysis of mTORC1 signaling, we developed a cell-based assay for immuno-fluorescence based detection of rpS6 phosphorylation on the Acumen Explorer that will be used a platform for the primary small molecule screen. Mouse embryonic fibroblasts (MEFs) are cultured in 1536-well plates using DMEM + 10% FBS. Twenty-four hrs after plating, test compounds (solubilized in DMSO) are delivered and incubated with the cells for 24 hrs at 37 degree Celsius. Following the incubation, media with compound is aspirated and the cells are fixed in 4% paraformaldehyde (PFA) containing PBS + 0.2% TX-100. Next, PFA is aspirated, cells are washed two times with PBS plus 0.2% TX-100 and the cells are blocked for 1 hr at room temperature (blocking buffer: LiCOR Blocking Buffer plus 0.2% TX-100). This is followed by aspiration and staining with Alexa-488 conjugated-phospho-rpS6 Ser235/236 antibody for 2 hours at room temperature (Cell Signaling Technology # 4803, 1:50 dilution in blocking buffer). Cells are washed two times with PBS plus 0.2% TX-100, and stained with 10 uM propidium iodide (PI) for 20-25 minutes for cell number measurement (1:500 dilution of Hoescht staining is also added for IN Cell imaging). The plates are scanned on the Acumen Explorer laser scanning instrument (TTP Labtech) using the 488nm laser for simultaneous excitation of the Alexa-488 and PI. The fluorescence emission from the Alexa-488 conjugated rpS6 phospho-235/236 antibody staining is selected using a […] band pass filter. Fluorescence emission from the PI stain is selected using a 575-640 nm band pass filter. The normalized phospho-S6 staining is calculated as the ratio of the integrated Alexa 488 intensity divided by the integrated PI intensity for the single concentration rapamycin control (7.5 nM) and DMSO columns. […] Inhibition of the pathway is defined based on the normalized phospho-S6 intensity in rapamycin treated cells. […]"}
{"smiles": "CN(N=O)c1ccc(O)c(O)c1", "Potency": "inactive"}
{"smiles": "CN1CC[C@@]2(C)c3cc(OC(=O)Nc4ccccc4)ccc3N(C)[C@@H]12", "Potency": "inactive"}
{"smiles": "CCN(CCCl)Cc1ccccc1Br", "Potency": "inactive"}
{"smiles": "NC(C(=O)O)c1cc(=O)[nH]o1", "note": "(stereo not given)", "Potency": "inactive"}
{"smiles": "CCCn1c(C)c(C(=O)c2ccc3ccccc3c2)c2ccccc21", "Potency": "inactive"}
{"smiles": "CC(=O)c1c(O)c(C)c(O)c(Cc2c(O)c3c(c(C(=O)/C=C/c4ccccc4)c2O)OC(C)(C)C=C3)c1O", "Potency": "inactive"}
{"smiles": "O=S1(=O)N(CCN2CC=C(c3c[nH]c4cc(F)ccc34)CC2)c2cccc3c2N1CCC3", "Potency": "inactive"}
{"smiles": "CC12NC(Cc3ccccc31)c1ccccc12", "note": "(stereo not given)", "Potency": "inactive"}
{"smiles": "CC(C)NP(=O)(NC(C)C)OP(=O)(NC(C)C)NC(C)C", "Potency": "inactive"}
{"smiles": "NC(=O)CI", "Potency": "inactive"}
{"smiles": "C[C@H](N)Cc1cccc(C(F)(F)F)c1", "Potency": "inactive"}
{"smiles": "O=[N+]([O-])c1ccc2nc(N3CCNCC3)ccc2c1", "Potency": "inactive"}
{"smiles": "Nc1ccc(CCN2CCN(c3cccc(C(F)(F)F)c3)CC2)cc1", "Potency": "inactive"}
{"smiles": "C[N+]1(C)CCN(c2ccccc2)CC1", "Potency": "inactive"}
{"smiles": "C[N+]1(C)CCc2cc3c(cc2[C@H]1[C@@H]1OC(=O)c2c1ccc1c2OCO1)OCO3", "Potency": "inactive"}
{"smiles": "NNC(N)=O", "Potency": "inactive"}
{"smiles": "CC1(C(=O)O)C2CCC(O2)C1(C)C(=O)O", "note": "(stereo not given)", "Potency": "13.1 µM (active)"}
{"smiles": "NC(=O)COc1c(F)cc(SCCNS(=O)(=O)c2ccccc2)cc1F", "Potency": "inactive"}
{"smiles": "NCC(CP(=O)(O)O)c1ccc(Cl)cc1", "note": "(stereo not given)", "Potency": "inactive"}
{"smiles": "O=C(O)c1cc[c]([Hg][Cl])cc1", "Potency": "inactive"}
{"smiles": "O=C1C=CC(=O)C=C1", "Potency": "inactive"}
{"smiles": "Clc1cc(I)cc(Cl)c1NC1=NCCN1", "Potency": "inactive"}
{"smiles": "Cc1sc2ccccc2c1CC1=NCCN1", "Potency": "inactive"}
{"smiles": "CCCN(CCC)[C@@H]1CCc2cccc(O)c2C1", "Potency": "inactive"}
{"smiles": "CC(N)c1cccc(Cl)c1Cl", "note": "(stereo not given)", "Potency": "inactive"}
{"smiles": "COc1ccc2c(c1)C13CCCCC1C(C2)N(C)CC3", "note": "(stereo not given)", "Potency": "inactive"}
{"smiles": "COc1ccc2c(c1)/C(=C/c1cnc[nH]1)C(=O)N2", "Potency": "10.4 µM (active)"}
{"smiles": "CC(C)(C)c1o[nH]c(=O)c1CC(N)C(=O)O", "note": "(stereo not given)", "Potency": "inactive"}
{"smiles": "NC(CCCCCP(=O)(O)O)C(=O)O", "note": "(stereo not given)", "Potency": "inactive"}
{"smiles": "COC(=O)N1CCN(C(=O)Cc2ccc(Cl)c(Cl)c2)C(CN2CCCC2)C1", "note": "(stereo not given)", "Potency": "inactive"}
{"smiles": "CC(C)(C)c1cc(C=C(C#N)C#N)cc(C(C)(C)C)c1O", "Potency": "inactive"}
{"smiles": "O=[N+]([O-])c1cc(O)c(O)c([N+](=O)[O-])c1", "Potency": "inactive"}
{"smiles": "NC(Cc1cc(O)c(O)cc1O)C(=O)O", "note": "(stereo not given)", "Potency": "inactive"}
{"smiles": "NCCCP(=O)(O)O", "Potency": "inactive"}
{"smiles": "CCN1C[C@@]2(COC)C3[C@@H](OC)C4[C@@H]1C3([C@@H]1C[C@]3(O)[C@H](OC(=O)c5ccccc5)[C@@H]1[C@]4(OC(C)=O)[C@@H](O)[C@@H]3OC)[C@H](OC)C[C@H]2O", "Potency": "inactive"}
{"smiles": "CC(C)(O)[C@@H]1C2OC(=O)[C@@H]1[C@]1(O)C[C@H]3O[C@]34C(=O)O[C@H]2[C@]14C", "note": "(tested in a mixture with another compound)", "Potency": "inactive"}
{"smiles": "C=CCN(C1=NCCN1)c1c(Cl)cccc1Cl", "Potency": "inactive"}
{"smiles": "CCCN(CCC)C1CCc2cccc(O)c2C1", "note": "(stereo not given)", "Potency": "inactive"}
{"smiles": "C=CCN1C[C@@H](C)N([C@H](c2ccc(C(=O)N(CC)CC)cc2)c2cccc(OC)c2)C[C@@H]1C", "Potency": "inactive"}
{"smiles": "NC(N)=NOCC[C@H](N)C(=O)O", "Potency": "inactive"}
